“And” between values parts separate entries of the source, which are not always exact repeats. Equal values may be shown once. Records with an inconclusive call do not appear. Entries that show only a call come without a potency. The source holds several records for some structures; these can differ, active in one and inactive in another. The source made the active and inactive calls. Unless noted, the call rests on the fitted dose curve; in most records, active means well fitted curve in the direction sought with a large enough effect in the repeat runs; inconclusive means weak or mixed curves; inactive means no such curve, though single readings can be large; an effect the other way counts as inactive or inconclusive.
Key:
[1] = qHTS assay to identify small molecule agonists of the RXR signaling pathway - cell viability counter screen (AID 1159529); further: nearly all actives have a fitted effect of over 50% in size
Outline: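 Compounds dissolved in DMSO were pinned onto HEK 293T cells carrying a beta-lactamase reporter under RXR-alpha control and incubated 16 hr. Cytotoxicity was then quantified by CellTiter-Glo luminescence.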

[2] = qHTS assay to identify small molecule antagonists of the retinoid acid receptor (RAR) signaling pathway - cell viability counter screen (AID 1159551); further: nearly all actives have a fitted effect of over 35% in size
Outline: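 In this counter screen, the RARE-luciferase line C3RL4 was exposed for 6 h at 37 C and 5% CO2 to compounds with retinol at 1 uM final. Cellular ATP, read by luminescence, served as the viability measure.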

[3] = qHTS assay to identify small molecule antagonists of the estrogen related receptor (ERR) signaling pathway (AID 1224819; further: potency means the concentration at half of the fitted maximal effect; nearly all actives have a fitted effect of over 50% in size)
Outline: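 Seed ERR cells 2,000/well; rest 6 h at 37 C/5% CO2; pin compounds in DMSO; incubate 18 h at 37 C; add One-Glo; wait 30 min at room temperature; measure luminescence.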

[4] = qHTS assay to identify small molecule agonists of the estrogen related receptor (ERR) signaling pathway (AID 1224820)
Outline: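 Luminescence readout (One-Glo, 30 min RT) from NTP-supplied ERR cell line exposed to compounds for 18 h at 37 C. Cells seeded 2,000 per well and pre-incubated 6 h before pin-tool compound transfer.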

[5] = test system: estrogen-related receptor alpha (ERRalpha) with PGC-1alpha coactivator, human; experiment: qHTS assay to identify small molecule antagonists of the estrogen related receptor signaling pathway with the pleiotropic PPARgamma coactivator (PGC) (AID 1224821; calls by dose curve; further: potency means the concentration at half of the fitted maximal effect; nearly all actives have a fitted effect of over 50% in size)
Outline: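 PGC/ERR reporter cells; 6 h pre-incubation 37 C/5% CO2; pin-tool compound in DMSO, 18 h 37 C; One-Glo added, 30 min RT; luminescence read. qHTS antagonist mode.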

[6] = qHTS assay to identify small molecule antagonists of the estrogen related receptor signaling pathway with the pleiotropic PPARgamma coactivator (PGC) cell viability counter screen (AID 1224822; further: potency means the concentration at half of the fitted maximal effect)
Outline: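 17.5 h compound treatment of PGC/ERR cells at 37 C; readout CellTiter-Fluor fluorescence; run alongside the PGC/ERR antagonist screen to flag cytotoxic compounds.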

[7] = qHTS assay to identify small molecule agonists of the estrogen related receptor signaling pathway with the pleiotropic PPARgamma coactivator (PGC) (AID 1224823)
Outline: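 Luminescence readout (One-Glo, 30 min RT) from PGC/ERR cell line treated 18 h at 37 C with pin-tool-delivered DMSO compound solutions; cells plated 6 h before dosing. Quantitative HTS format.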

[8] = qHTS assay to identify small molecule antagonists of the estrogen related receptor (ERR) signaling pathway from Tox21 library - cell viability counter screen (AID 1224834); further: nearly all actives have a fitted effect of over 30% in size; further: potency means the concentration at half of the fitted maximal effect
Outline: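 Counter screen run in ERR cells (2,000 cells/well): cells pre-incubated 6 h, then treated with compounds for 17.5 h at 37 C. Fluorescence was read 30 min after CellTiter-Fluor addition.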

[9] = target: Luciferin 4-monooxygenase (Photinus pyralis) (UniProt P08659); experiment: qHTS assay to identify small molecule inhibitors of firefly luciferase (AID 1224835); further: nearly all actives have a fitted effect of over 25% in size; further: potency means the concentration at half of the fitted maximal effect
Outline: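 Inhibition of purified Photinus luciferase is measured by luminescence. Substrate levels (D-luciferin, ATP) sit at their KM values. Each compound is tested in a concentration series.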

[10] = qHTS assay to identify small molecule antagonists of the constitutive androstane receptor (CAR) signaling pathway - cell viability counter screen (AID 1224837); further: nearly all actives have a fitted effect of over 45% in size; further: potency means the concentration at half of the fitted maximal effect
Outline: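 CITCO at 50 nM final was added alongside compounds (15 concentrations) to double-stable hCAR/CYP2B6-2.2kb HepG2 cells. Following 23 hr at 37 C, cell viability was quantified by CellTiter-Fluor fluorescence intensity.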

[11] = target: Nuclear receptor subfamily 1 group I member 3 (Homo sapiens) (UniProt Q14994); experiment: qHTS assay to identify small molecule antagonists of the constitutive androstane receptor (CAR) signaling pathway (AID 1224838); further: nearly all actives have a fitted effect of over 40% in size; further: potency means the concentration at half of the fitted maximal effect
Outline: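 Inhibition of CITCO-driven (50 nM final) CYP2B6 reporter expression is measured in HepG2 cells stably carrying hCAR. Fifteen compound concentrations are applied for 24 h at 37 C, followed by luciferase luminescence.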

[12] = target: Nuclear receptor subfamily 1 group I member 3 (Homo sapiens) (UniProt Q14994); experiment: qHTS assay to identify small molecule agonists of the constitutive androstane receptor (CAR) signaling pathway (AID 1224839); further: nearly all actives have a fitted effect of over 15% in size; further: potency means the concentration at half of the fitted maximal effect
Outline: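 Compounds tested at 15 concentrations on HepG2 cells stably harbouring hCAR and CYP2B6-2.2kb reporter constructs, co-treated with PK11195 (0.75 uM final), 24 h at 37 C; luminescent reporter signal quantified.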

[13] = qHTS assay to identify small molecule antagonists of the estrogen related receptor signaling pathway with the pleiotropic PPARgamma coactivator (PGC) from Tox21 10K library - cell viability counter screen (AID 1224840; active means well fitted cell-killing curve with a large enough effect in the repeat runs, not every such curve was filed as active; further: nearly all actives have a fitted effect of over 40% in size; further: potency means the concentration at half of the fitted maximal effect)
Outline: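 Readout: fluorescence intensity from CellTiter-Fluor after 30 min at 37 C/5% CO2. Preceded by 17.5 h treatment of PGC/ERR cells with DMSO-dissolved compounds, added 6 h post-seeding.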

[14] = qHTS assay to identify small molecule agonists of the estrogen related receptor signaling pathway with the pleiotropic PPARgamma coactivator (PGC) from Tox21 10K library (AID 1224842); further: nearly all actives have a fitted effect of over 15% in size
Outline: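 Luminescence from One-Glo (30 min, room temperature) measured after PGC/ERR cells had 18 h at 37 C with pinned compound (23 nL in DMSO). Cells had been seeded at 2,000 per well and pre-incubated 6 h.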

[15] = target: Thyrotropin receptor (Homo sapiens) (UniProt P16473); experiment: qHTS assay to identify small molecule agonists of the thyroid stimulating hormone receptor (TSHR) signaling pathway (AID 1224843; calls by dose curve; further: nearly all actives have a fitted effect of over 45% in size)
Outline: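 A cell-based cAMP HTRF format was run in TSHR-transfected HEK293 cells, 800 per well. Treatment: 30 min, room temperature. Detection: 1 h with labelled cAMP and anti-cAMP cryptate. Concentration-response over 15 points, three replicates.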

[16] = qHTS assay to identify small molecule agonists of the constitutive androstane receptor (CAR) signaling pathway - cell viability counter screen (AID 1224836); further: nearly all actives have a fitted effect of over 45% in size
Outline: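 23 h treatment, 37 C, 5% CO2. Cell line: HepG2 stably expressing hCAR with a CYP2B6-2.2kb construct. Co-treatment: PK11195, 0.75 uM final. Read-out: CellTiter-Fluor fluorescence intensity.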

[17] = qHTS assay to identify small molecule agonists of the retinoic acid receptor (RAR) signaling pathway (AID 1159553); conditions: C3RL4 RARE luciferase reporter, agonist, 6 h; activation: at 73.3 µM (top of the series) unless noted; further: potency means the concentration at half of the fitted maximal effect
Outline: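 In this cell-based screen, 1,000 C3RL4 cells per well were cultured overnight, dosed with test chemicals in DMSO for 6 hr, and assessed for RARE luciferase luminescence.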

[18] = qHTS assay to identify small molecule antagonists of the retinoic acid receptor (RAR) signaling pathway (AID 1159552; further: nearly all actives have a fitted effect of over 50% in size)
Outline: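 Test chemicals and DMSO controls were pin-transferred onto C3RL4 cells a day after seeding; retinol (1 uM final) followed at once. Luminescent reporter output was quantified after 6 hr of co-incubation and 30 min with detection reagent.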

[19] = qHTS assay to identify small molecule antagonists of the estrogen related receptor (ERR) signaling pathway - cell viability counter screen (AID 1224818)
Outline: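 Viability of ERR cells, CellTiter-Fluor fluorescence; 17.5 h compound exposure at 37 C, DMSO vehicle; 30 min reagent incubation at 37 C/5% CO2.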

Sequence of Nuclear receptor subfamily 1 group I member 3 (Homo sapiens) (Q14994 whole entry, looked up): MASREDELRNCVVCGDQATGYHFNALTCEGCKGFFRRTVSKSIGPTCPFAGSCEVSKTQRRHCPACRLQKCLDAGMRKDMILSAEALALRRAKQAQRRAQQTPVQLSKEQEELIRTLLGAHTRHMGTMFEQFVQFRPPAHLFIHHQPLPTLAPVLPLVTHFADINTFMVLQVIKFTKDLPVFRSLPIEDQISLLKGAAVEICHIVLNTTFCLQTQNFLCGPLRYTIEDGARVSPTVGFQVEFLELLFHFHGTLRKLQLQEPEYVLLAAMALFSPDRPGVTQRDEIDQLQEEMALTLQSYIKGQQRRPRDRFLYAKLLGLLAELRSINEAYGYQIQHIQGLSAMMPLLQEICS
Sequence of Luciferin 4-monooxygenase (Photinus pyralis) (P08659 whole entry, looked up): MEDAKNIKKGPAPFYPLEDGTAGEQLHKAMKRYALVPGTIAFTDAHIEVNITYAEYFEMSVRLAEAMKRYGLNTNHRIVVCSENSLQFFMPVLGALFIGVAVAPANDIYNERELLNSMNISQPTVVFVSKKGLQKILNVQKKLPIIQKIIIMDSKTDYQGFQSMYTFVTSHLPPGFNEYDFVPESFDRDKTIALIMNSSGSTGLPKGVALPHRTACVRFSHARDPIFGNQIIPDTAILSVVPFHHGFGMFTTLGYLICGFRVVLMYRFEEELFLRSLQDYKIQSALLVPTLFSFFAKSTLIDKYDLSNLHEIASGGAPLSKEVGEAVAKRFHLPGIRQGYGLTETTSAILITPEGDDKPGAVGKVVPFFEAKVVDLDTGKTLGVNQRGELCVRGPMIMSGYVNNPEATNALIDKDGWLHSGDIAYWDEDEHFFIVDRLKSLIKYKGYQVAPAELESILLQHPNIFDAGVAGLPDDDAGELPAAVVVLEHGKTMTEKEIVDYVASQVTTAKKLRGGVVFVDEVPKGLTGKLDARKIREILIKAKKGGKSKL
Sequence of Thyrotropin receptor (Homo sapiens) (P16473 whole entry, looked up): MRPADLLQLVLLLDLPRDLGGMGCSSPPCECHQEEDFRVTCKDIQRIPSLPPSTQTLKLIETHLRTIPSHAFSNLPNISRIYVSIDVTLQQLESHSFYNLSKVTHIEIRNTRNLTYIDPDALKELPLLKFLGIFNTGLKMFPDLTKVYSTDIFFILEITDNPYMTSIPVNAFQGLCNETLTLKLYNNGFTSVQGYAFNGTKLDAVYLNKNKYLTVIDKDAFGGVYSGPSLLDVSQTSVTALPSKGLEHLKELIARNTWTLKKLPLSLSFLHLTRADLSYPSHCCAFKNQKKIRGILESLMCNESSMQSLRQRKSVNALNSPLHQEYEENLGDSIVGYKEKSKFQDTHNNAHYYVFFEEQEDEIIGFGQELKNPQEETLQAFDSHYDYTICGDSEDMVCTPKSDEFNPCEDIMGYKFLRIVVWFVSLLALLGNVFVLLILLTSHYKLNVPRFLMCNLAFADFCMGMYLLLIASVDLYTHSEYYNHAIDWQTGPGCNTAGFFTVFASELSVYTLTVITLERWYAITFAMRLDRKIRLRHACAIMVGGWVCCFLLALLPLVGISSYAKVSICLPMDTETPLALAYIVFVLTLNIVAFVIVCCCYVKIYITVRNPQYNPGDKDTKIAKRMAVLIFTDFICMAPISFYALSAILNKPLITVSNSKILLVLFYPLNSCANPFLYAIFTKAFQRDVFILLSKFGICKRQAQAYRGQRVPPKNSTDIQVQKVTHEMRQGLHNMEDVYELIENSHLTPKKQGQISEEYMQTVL

| Compound | Potency [1] | Potency [2] | Potency [3] | outcome [4] | Potency [5] | Potency [6] | outcome [7] | Potency [8] | Potency [9] | Potency [10] | Potency [11] | Potency [12] | Potency [13] | Potency [14] | Potency [15] | Potency [16] | Potency [17] | Potency [18] | outcome [19] |
| --- | --- | --- | --- | --- | --- | --- | --- | --- | --- | --- | --- | --- | --- | --- | --- | --- | --- | --- | --- |
| c1cnc2c(c1)ccc1cccnc12 | inactive | inactive | 2.98 µM (active) | inactive | 2.03 µM (active) | 6.68 µM (active) | inactive | 19.5 µM (active) and 2.17 µM (active) and 4.86 µM (active) | 71.7 µM (active) and inactive | 617 nM (active) and 1.93 µM (active) | 219 nM (active) and inactive and 864 nM (active) | inactive | 2.76 µM (active) and 2.73 µM (active) | inactive | inactive | – | – | – | – |
| COC(=O)OC | inactive | inactive | – | – | – | – | – | inactive | – | inactive | inactive | inactive | inactive | inactive | inactive | inactive | – | – | – |
| CCCN(CCC)C(=O)SCC | inactive | inactive | – | – | – | – | – | inactive | inactive | inactive | inactive | inactive | inactive | – | inactive | inactive | – | – | – |
| O=c1c(O)c(-c2ccc(O)c(O)c2)oc2cc(O)cc(O)c12 | inactive | inactive | – | – | – | inactive | – | 43.6 µM (active) and 27.3 µM (active) and inactive | 35.9 µM (active) [middle of 4 runs] | – | inactive | 54.5 µM (active) and inactive | inactive and 24.3 µM (active) | – | inactive | – | 61.2 µM (active) | – | – |
| CCc1cccc(O)c1 | inactive | inactive | – | – | – | – | – | inactive | inactive | inactive | inactive | inactive | inactive | – | inactive | – | – | – | – |
| Cc1ccc(Cl)cc1 | inactive | inactive | – | – | – | – | – | inactive | inactive | inactive | inactive | inactive | inactive | – | inactive | – | – | – | – |
| CC(=O)CC(=O)N(C)C | inactive | inactive | – | – | – | – | – | inactive | inactive | inactive | – | – | inactive | – | inactive | inactive | – | – | – |
| CC(=O)Nc1ccc(CC(=O)O)cc1 | inactive | inactive | – | – | – | – | – | inactive | inactive | inactive | inactive | inactive | inactive | inactive | inactive | inactive | – | – | – |
| CC(O)CNCC(C)O (stereo not given) | inactive | inactive | – | – | – | – | – | inactive | inactive | inactive | inactive | inactive | inactive | – | inactive | – | – | – | – |
| COc1ccc([C@@H]2CC(=O)c3c(O)cc(O[C@@H]4O[C@H](CO[C@@H]5O[C@@H](C)[C@H](O)[C@@H](O)[C@H]5O)[C@@H](O)[C@H](O)[C@H]4O)cc3O2)cc1OC | inactive | inactive | – | – | – | – | – | inactive | – | inactive | inactive | inactive | inactive | – | inactive | – | – | inactive | – |
| CCCCCCCC(=O)O | inactive | inactive | – | – | – | – | – | inactive | inactive | inactive | inactive | inactive | inactive | – | – | – | – | – | – |
| Clc1cccc(Cl)c1NC1=NCCN1 | inactive | inactive | – | – | – | inactive | – | inactive | – | inactive | inactive | inactive | inactive | – | inactive | – | – | – | inactive |
| Cc1ccccc1Cl | inactive | inactive | – | – | – | – | – | inactive | inactive | inactive | inactive | inactive | inactive | – | inactive | inactive | – | – | – |
| COc1ccc(N)c(OC)c1 | inactive | inactive | – | – | – | – | – | inactive and 54.5 µM (active) | inactive | inactive | inactive | inactive | inactive | – | inactive | inactive | – | – | – |
| O=C1O[C@H]([C@H](O)CO)C(O)=C1O | inactive | inactive | – | – | – | – | – | inactive | inactive | inactive | inactive | inactive | inactive | – | inactive | – | – | – | – |
| CC(C)(C)NC[C@H](O)COc1nsnc1N1CCOCC1 | inactive | inactive | – | – | – | – | – | inactive | inactive | inactive | inactive | inactive | inactive | – | – | inactive | – | – | – |
| COc1ccc2cc3[n+](cc2c1OC)CCc1cc2c(cc1-3)OCO2 | – | inactive | – | – | – | – | – | 27.5 µM (active) | inactive | inactive | inactive | inactive | inactive | inactive | – | – | inactive | inactive | – |
| Cc1ncc(CO)c(CO)c1O | inactive | inactive | – | – | – | – | – | inactive | inactive | inactive | – | – | inactive | – | inactive | inactive | – | – | – |
| O=C(O)Cc1c[nH]c2ccccc12 | inactive | inactive | – | – | – | – | – | inactive | inactive | inactive | inactive | inactive | inactive | inactive | inactive | inactive | – | – | – |

Reference: PubChem BioAssay (Tox21)
